In all, about 5,500 compounds went through this assay and about 2,000 (36%) were called active. About 18% were inconclusive and are not listed. No stated cut-off is given here; in the data, active means normalized growth mostly below about 0.91 (no sharp cut-off); inconclusive means no clear call, values can overlap the other calls; inactive means mostly above about 0.92. This is one part of the list.
Assay: chemical genetic growth profiling, strain panel (AID 1159580);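 further: tested at 20 µM; growth read once vehicle control cultures reached saturation at 30 °C; 1 = growth at the plate median or of vehicle wells; lower values mean less growth of the strain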
Conditions: growth OD

Measured: normalized growth

CCCCCC(=O)O[C@]1(C(C)=O)CCC2C3CCC4=CC(=O)CC[C@]4(C)C3CC[C@@]21C (some centres undefined)
inactive: S. cerevisiae deletion strains, locus YJR066W, strain TOR1, active compounds read low 0.939 | S. cerevisiae deletion strains, locus YKL009W, strain mrt4, active compounds read low 1.01 | S. cerevisiae deletion strains, locus YKL068W, active compounds read low 1 | S. cerevisiae deletion strains, locus YKL085W, strain MDH1 (second series), active compounds read low 1.01 | S. cerevisiae deletion strains, locus YKL085W, strain MDH1, active compounds read low 1.01 | S. cerevisiae deletion strains, locus YKL160W, strain elf1, active compounds read low 0.998 | S. cerevisiae deletion strains, locus YKL190W, strain CNB1, active compounds read low 1.01 | S. cerevisiae deletion strains, locus YKR001C, strain vps1, active compounds read low 1.01 | S. cerevisiae deletion strains, locus YKR026C, strain gcn3, active compounds read low 1 | S. cerevisiae deletion strains, locus YKR091W, strain srl3, active compounds read low 0.99 | S. cerevisiae deletion strains, locus YLL001W, strain dnm1, active compounds read low 1 | S. cerevisiae deletion strains, locus YLL026W, active compounds read low 1.01 | S. cerevisiae deletion strains, locus YLL041C, strain sdh2, active compounds read low 0.99 | S. cerevisiae deletion strains, locus YLR027C, strain aat2, active compounds read low 1 | S. cerevisiae deletion strains, locus YLR039C, strain RIC1, active compounds read low 1.02 | S. cerevisiae deletion strains, locus YLR058C, strain SHM2, active compounds read low 1.02 | S. cerevisiae deletion strains, locus YLR102C, strain apc9, active compounds read low 1.01 | S. cerevisiae deletion strains, locus YLR113W, strain HOG1, active compounds read low 0.988 | S. cerevisiae deletion strains, locus YLR221C, strain rsa3, active compounds read low 0.999 | S. cerevisiae deletion strains, locus YLR258W, strain gsy2, active compounds read low 1 | S. cerevisiae deletion strains, locus YLR262C, strain YPT6 (second series), active compounds read low 1.02 | S. cerevisiae deletion strains, locus YLR262C, strain YPT6, active compounds read low 1.09 | S. cerevisiae deletion strains, locus YLR268W, strain sec22, active compounds read low 1.02 | S. cerevisiae deletion strains, locus YLR320W, strain mms22, active compounds read low 1.01 | S. cerevisiae deletion strains, locus YLR330W, strain CHS5, active compounds read low 1.01 | S. cerevisiae deletion strains, locus YLR342W, strain FKS1 (second series), active compounds read low 0.997 | S. cerevisiae deletion strains, locus YLR342W, strain FKS1, active compounds read low 0.996 | S. cerevisiae deletion strains, locus YLR357W, strain rsc2, active compounds read low 1.01 | S. cerevisiae deletion strains, locus YLR370C, strain arc18, active compounds read low 0.998 | S. cerevisiae deletion strains, locus YLR371W, strain rom2, active compounds read low 1.01 | S. cerevisiae deletion strains, locus YLR384C, strain iki3, active compounds read low 0.996 | S. cerevisiae deletion strains, locus YLR418C, strain cdc73, active compounds read low 1.01 | S. cerevisiae deletion strains, locus YML016C, strain PPZ1, active compounds read low 1 | S. cerevisiae deletion strains, locus YML032C, strain rad52, active compounds read low 1.01 | S. cerevisiae deletion strains, locus YML120C, strain ndi1, active compounds read low 1 | S. cerevisiae deletion strains, locus YML124C, strain tub3, active compounds read low 1 | S. cerevisiae deletion strains, locus YMR058W, strain fet3, active compounds read low 1.01 | S. cerevisiae deletion strains, locus YMR078C, strain ctf18, active compounds read low 1.01 | S. cerevisiae deletion strains, locus YMR125W, strain sto1, active compounds read low 1.01 | S. cerevisiae deletion strains, locus YMR129W, active compounds read low 1 | S. cerevisiae deletion strains, locus YMR205C, strain PFK2, active compounds read low 0.973 | S. cerevisiae deletion strains, locus YMR223W, strain ubp8, active compounds read low 1.01 | S. cerevisiae deletion strains, locus YMR231W, strain pep5, active compounds read low 1 | S. cerevisiae deletion strains, locus YMR307W, strain GAS1, active compounds read low 1.1 | S. cerevisiae deletion strains, locus YNL067W, strain RPL9B, active compounds read low 0.998 | S. cerevisiae deletion strains, locus YNL071W, strain lat1, active compounds read low 1 | S. cerevisiae deletion strains, locus YNL128W, strain TEP1, active compounds read low 1.02 | S. cerevisiae deletion strains, locus YNL183C, strain NPR1, active compounds read low 0.965 | S. cerevisiae deletion strains, locus YNL209W, strain ssb2, active compounds read low 1 | S. cerevisiae deletion strains, locus YNL233W, strain BNI4, active compounds read low 1.03 | S. cerevisiae deletion strains, locus YNL248C, strain rpa49, active compounds read low 1 | S. cerevisiae deletion strains, locus YNL250W, strain rad50, active compounds read low 1.01 | S. cerevisiae deletion strains, locus YNL271C, strain bni1, active compounds read low 1.02 | S. cerevisiae deletion strains, locus YNL298W, strain CLA4, active compounds read low 1.02 | S. cerevisiae deletion strains, locus YNL307C, strain MCK1, active compounds read low 1.01 | S. cerevisiae deletion strains, locus YNL322C, strain KRE1 (second series), active compounds read low 0.999 | S. cerevisiae deletion strains, locus YNL322C, strain KRE1, active compounds read low 1.01 | S. cerevisiae deletion strains, locus YNR049C, strain mso1, active compounds read low 1 | S. cerevisiae deletion strains, locus YNR052C, strain pop2, active compounds read low 1.02 | S. cerevisiae deletion strains, locus YOL012C, strain htz1 1.02 | S. cerevisiae deletion strains, locus YOL147C, strain pex11, active compounds read low 1 | S. cerevisiae deletion strains, locus YOR001W, strain rrp6, active compounds read low 1.01 | S. cerevisiae deletion strains, locus YOR061W, strain CKA2, active compounds read low 1 | S. cerevisiae deletion strains, locus YOR069W, strain VPS5, active compounds read low 1.01 | S. cerevisiae deletion strains, locus YOR070C, strain gyp1, active compounds read low 1 | S. cerevisiae deletion strains, locus YOR080W, strain dia2, active compounds read low 1 | S. cerevisiae deletion strains, locus YOR083W, strain WHI5, active compounds read low 0.997 | S. cerevisiae deletion strains, locus YOR106W, strain vam3, active compounds read low 1.01 | S. cerevisiae deletion strains, locus YOR136W, strain idh2, active compounds read low 1.02 | S. cerevisiae deletion strains, locus YOR144C, strain elg1, active compounds read low 1.01 | S. cerevisiae deletion strains, locus YOR184W, strain ser1, active compounds read low 0.969 | S. cerevisiae deletion strains, locus YOR231W, strain MKK1, active compounds read low 0.976 | S. cerevisiae deletion strains, locus YOR265W, strain rbl2, active compounds read low 0.998 | S. cerevisiae deletion strains, locus YOR270C, strain vph1, active compounds read low 1.04 | S. cerevisiae deletion strains, locus YOR290C, strain snf2, active compounds read low 0.959 | S. cerevisiae deletion strains, locus YOR316C, strain cot1, active compounds read low 1.01 | S. cerevisiae deletion strains, locus YPL051W, strain arl3, active compounds read low 1.01 | S. cerevisiae deletion strains, locus YPL055C, strain LGE1, active compounds read low 1.01 | S. cerevisiae deletion strains, locus YPL078C, strain atp4, active compounds read low 1.01 | S. cerevisiae deletion strains, locus YPL106C, strain sse1, active compounds read low 0.986 | S. cerevisiae deletion strains, locus YPL240C, strain hsp82, active compounds read low 0.991 | S. cerevisiae deletion strains, locus YPL241C, strain CIN2, active compounds read low 1 | S. cerevisiae deletion strains, locus YPL256C, strain CLN2, active compounds read low 0.958 | S. cerevisiae deletion strains, locus YPR119W, strain clb2, active compounds read low 1.01 | S. cerevisiae deletion strains, locus YPR141C, strain kar3, active compounds read low 1.01 | S. cerevisiae deletion strains, locus YPR163C, strain tif3, active compounds read low 1.01 | S. cerevisiae deletion strains, locus YPR167C, strain met16, active compounds read low 1.01 | S. cerevisiae deletion strains, strain wtn01, active compounds read low 1.01 | S. cerevisiae strains, strain wild type, active compounds read low 1.01
